Compound activity deposited in PubChem by National Center for Advancing Translational Sciences (NCATS).
Rows were chosen to be rich in hits. Some 7% of all compounds tested hit in one or more screens of this group.
ATXN viability: viability counter-screen for ATXN expression inhibitors; S2 cells (HEK-293 line with an ATXN2-luciferase reporter) viability, CellTiter-Fluor protease fluorescence, 24 h; hit rate 0.49% among 400,000; Potency, µM (doses to about 56.7 µM), actives largely listed as cytotoxic; AID 651635; also: potency is read from the fitted curve at half-maximal effect; nearly all actives have a fitted effect of over 40% in size
DRD3 antagonist: antagonists of human D3 dopamine receptor; P35462; max response, negative = inhibition, %; D3R cells, DiscoveRx beta-arrestin luminescence, antagonist mode; stronger effect = lower value; hit rate 2.5% among 360,000; in the data active = max response below about -50%; inconclusive = no clear call, values can overlap the other calls; also: % is scaled to controls: 0 for no effect and ±100 for the full control effect
Target sequence (P35462 whole entry, looked up): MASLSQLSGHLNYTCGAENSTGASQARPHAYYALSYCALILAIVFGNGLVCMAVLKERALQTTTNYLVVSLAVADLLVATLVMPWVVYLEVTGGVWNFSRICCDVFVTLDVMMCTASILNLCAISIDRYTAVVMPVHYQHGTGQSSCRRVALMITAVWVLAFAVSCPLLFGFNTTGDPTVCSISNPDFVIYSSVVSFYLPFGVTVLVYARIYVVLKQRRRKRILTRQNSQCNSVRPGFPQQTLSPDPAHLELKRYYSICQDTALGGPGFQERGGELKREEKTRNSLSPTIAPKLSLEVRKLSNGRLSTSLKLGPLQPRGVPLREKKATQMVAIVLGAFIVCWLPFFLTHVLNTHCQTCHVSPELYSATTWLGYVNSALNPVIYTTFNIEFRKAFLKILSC
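Cells expressing the human receptor were seeded at 1500 cells/well, incubated overnight at 37 degrees C in 5% CO2, then exposed to library compounds with dopamine controls for 90 minutes at 37 degrees C before luminescent detection.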
a7 integrin act: activators of alpha7 integrin expression for muscular dystrophy. AID 624291. alpha7betagal myoblasts, beta-gal FDG fluorescence, 48 h. Potency, µM (highest dose often 38.3 µM), without a hit: at the highest dose activation, usual class: activators. hit rate 0.064% among 350,000;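 also: potency is read from the fitted curve at half-maximal effect; 100% = response of the positive control SU9516; nearly all actives have a fitted effect of over 60% in size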
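Alpha7betagal+/- myoblasts (passage 13) were plated 16-24 hr, then exposed to compounds (1:260 dilution of DMSO stock) for 48 hours at 37C. After MPER lysis, β-galactosidase reporter activity was read as FDG fluorescence (ex 480/em 540) after 30 minutes.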
DRD3 agonist: agonists of human D3 dopamine receptor; P35462; D3R DiscoveRx beta-arrestin cells, luminescence, 90 min; max activation, %; hit rate 0.58% among 410,000; AID 652048; in the data active = max activation above about 30%; also: 0% is about no effect
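Agonist mode: compounds and dopamine controls were applied to plated cells for 90 min at 37 degrees C after an overnight attachment at 1500 cells/well. Luminescent read-out followed 30 - 60 minutes at room temperature with DiscoveRx detection reagent.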
IL1B secr inh: blocks inflammasome-driven IL-1 beta release; THP-1 LPS/ATP IL-1B secretion, AlphaLISA, 16 h; stronger effect = lower value; activity change, % at 57.5 µM; hit rate 4.7% among 360,000; in the data active = activity change below about -50%; inconclusive = mostly about -30% to -49%; also: % is scaled to controls: 0 for no effect and ±100 for the full control effect
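THP-1 cells pretreated 1 hr with compounds (up to 57.5 uM final), then stimulated with LPS (250 ng/mL final) plus ATP (1.25 mM final); secreted IL-1B measured by AlphaLISA after 16 hr, decreased signal indicating inhibition.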
ATXN2 expr inh: inhibitors of ATXN2 expression; HEK-293 ATXN2-luciferase reporter, luminescence, 24 h; Potency, µM (titrated, usually from 57 µM), for the others: at the highest dose activity change, negative = inhibition, actives largely listed as inhibitors; hit rate 0.72% among 360,000; AID 1745845; also: potency is read from the fitted curve at half-maximal effect; % is scaled to controls: 0 for no effect and ±100 for the full control effect; nearly all actives have a fitted effect of over 55% in size
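ATXN2-luciferase reporter cells (luciferase flanked by upstream and downstream ATXN2 gene portions) were treated 24 h at 37 °C with compounds at up to 57 uM. SteadyGlo luminescence gave expression; GF-AFC fluorescence gave viability.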
Active calls of the source: *; i = inactive; ? = inconclusive; nt = no result shown; ! = not confirmed by another sample. Unless noted, calls follow the shape of the dose curve; as a rule, active = well fitted curve in the direction sought with a large enough effect; inconclusive = small, poorly fitted or top-dose-only effect, or another doubt; inactive = no such curve, though single readings can be large; an effect the other way counts as inactive or inconclusive.

SMILES | ATXN viability | DRD3 antagonist | a7 integrin act | DRD3 agonist | IL1B secr inh | ATXN2 expr inh
O=C1CC(=Nc2ccc([N+](=O)[O-])cc2)NN1c1c(Cl)cc(Cl)cc1Cl | i | ? | -11% | 2 | -74* | nt
COc1c(OC(C)=O)ccc(/C=C/c2ccc3ccccc3n2)c1[N+](=O)[O-] | 22µM* | -28 | -44% | 11 | -5 | -41%
CCCCN(CCCNC(=S)NCCCc1cnc[nH]1)c1ccc(Br)cn1 | 18µM* | nt | nt | nt | nt | ?
CCCCC/C=C/C1=CC(=O)C[C@H](c2ccc(OC)c(OC)c2)C1 | ? | 5 | -12% | 3 | -22 | 22µM*
CCOC(=O)c1c(S(=O)(=O)NCc2ccc(OC)cc2)c(C)n(C)c1C | i | -9 | -28% | 5 | 13 | 2%
CCN(CC)C(=O)[C@H]1C[C@H](CC(=O)NCc2ccc(OC)c(OC)c2)C(=O)N2CCc3c([nH]c4ccc(Cl)cc34)[C@]12C | ? | ? | 20% | -6 | 16 | -12%
CCC(C)(C)NC(=O)C(c1ccc(OC)cc1)N(C(=O)CCC(=O)Nc1cc(C)on1)c1ccccc1OC (stereo not given) | i | 2 | 0% | 1 | 18 | -13%
Cc1ccc2[nH]c(=O)c(CN(CCCO)S(=O)(=O)c3cccc4nsnc34)cc2c1 | i | -145* | 5% | 9 | 2 | -2%
CCC(=O)Nc1cccc(-n2nnnc2SCC(=O)NCc2ccco2)c1 | i | 12 | -26% | 4 | 7 | 8%
COc1ccccc1NS(=O)(=O)c1cc(C(=O)NC2CCN(Cc3ccccc3)CC2)ccc1C | i | -92* | -34% | -15 | -11 | ?
CN(Cc1ccccc1)C(=O)c1ccc(Nc2nc(C(N)Cc3ccc(C(F)(F)F)cc3)cs2)nc1 (stereo not given) | 32µM* | 30 | nt | 5 | -105* | ?
CCc1nc2c(OCc3ccc(OC)cc3)cccn2c1N(C)C(=O)c1ccc(OC)cc1 | i | -18 | nt | -6 | -16 | -11%
COc1ccc(C(C)=O)c2c1OCCO2 | i | -3 | 8% | 0 | -5 | 3%
CCCCn1cnc2c(c(-c3ccccc3)c(-c3ccccc3)n2Cc2ccco2)c1=N | ? | 0 | -22% | 2 | -73* | -17%
CC(=O)c1nc(-c2ccccc2)sc1C | ? | 7 | 0% | 0 | -1 | 6%
O=C(CN1CCN(S(=O)(=O)N2CCCCC2)CC1)Nc1cc(Cl)cc(Cl)c1 | i | -3 | -7% | -32 | -65* | -13%
CC(C)(C)C(=O)/C(=C/c1ccc(Cl)cc1)n1cncn1 | 10µM* | -3 | -70% | -6 | -97* | nt
Cc1ccc2[nH]c3c(c2c1)CCCC3NC(=O)CCl (stereo not given) | ? | ? | -64% | -6 | -100* | ?
O=C(c1ccccc1)C(CCC(CN1CCOCC1)C(=O)c1ccccc1)CN1CCOCC1 (stereo not given) | nt | -11 | -59% | -23 | -118* | 22µM*
Cc1ccc(C)c(N2CCN(Cc3csc(C)c3)CC2)c1 | nt | nt | nt | -38 | nt | nt
O=C(CCN1C(=O)/C(=C/c2ccccc2F)SC1=S)Nc1cccnc1 | i | 18 | 5% | -11 | -7 | -3%
Cn1cc(C(=O)N/N=C/c2ccc(Br)c([N+](=O)[O-])c2)c2ccccc21 | i | -67* | 5% | -21 | nt | -16%
O=S(=O)(c1ccccc1)c1ncc(C(F)(F)F)cc1Cl | ? | -29 | -66% | -5 | -106* | ?
CC1CCCc2sc3nc(N4CCN(CCO)CC4)n4ncnc4c3c21 (stereo not given) | i | -56* | -21% | -6 | -4 | 9%
COc1ccc(Nc2nnc(-c3ccccc3)c3ccccc23)cc1C(=O)N1CCCCC1 | i | -6 | 38% | -8 | -14 | 0%
SMILES | ATXN viability | DRD3 antagonist | a7 integrin act | DRD3 agonist | IL1B secr inh | ATXN2 expr inh
CN1CCN(C(=S)NC(CC(=O)c2ccccc2)c2ccccc2)CC1 (stereo not given) | i | 14 | 12% | -8 | -52* | -11%
c1ccc(C2=Nn3c(nnc3-c3cccs3)SC2)cc1 | i | -18 | 36% | -8 | nt | -7%
N#Cc1ccc(-c2ccccc2)nc1SCCN1CCOCC1 | i | 3 | 22% | -5 | -75* | -9%
CCN(CC)CCCNC(=O)c1cc2c(=O)n(CC)c3ccccc3c2s1 | ? | -27 | -46% | -12 | -57* | -2%
CS(=O)(=O)c1ccc(NC(=O)CCN2C(=O)NC3(CCCC3)C2=O)cc1 | i | 8 | 3% | 2 | 5 | nt
CC(C)OC(=O)C(C(=O)C(F)(F)F)c1cc(NS(=O)(=O)c2ccc3ccccc3c2)c2ccccc2c1O (stereo not given) | i | 0 | -34% | -20 | -61* | 11%
O=C(NCc1ccccc1)c1nnc(Cc2cccc(F)c2)o1 | i | nt | nt | 2 | nt | -1%
O=C(Cn1c(=O)[nH]n(-c2ccccc2)c1=O)N1CCCc2ccccc21 | ? | -4 | -6% | -1 | 16 | -37%
CCN(CC)Cc1cc(CCNC(=O)c2ccc(Cl)cc2)ccc1O | i | 6 | -26% | -7 | -5 | -12%
COc1ccc(/C=N/Nc2nnc(Cc3ccccc3)c(=O)[nH]2)cc1 | i | 8 | 9% | -2 | 27 | 0%
COc1ccc(Nc2nc(N)c([N+](=O)[O-])c(N3CCCC3)n2)cc1 | ? | -15 | -21% | -1 | -12 | -9%
Cc1ccccc1-c1nc(S(=O)(=O)c2ccccc2)c(NCCCN2CCOCC2)o1 | i | -65* | 14% | -6 | -12 | nt
Cc1ccc(-c2cc(-c3ccc4c(c3)NC(=O)CO4)nc3c2COc2ccc(C)cc2-3)cc1 | i | nt | nt | 3 | nt | 14%
CCN(CCCNC(=O)C1CCN(S(=O)(=O)c2cnc[nH]2)CC1)c1cccc(C)c1 | i | -18 | 5% | -2 | 4 | 20%
COc1cccc(/C=N/NC(=S)Nc2cccc(S(=O)(=O)N(C)C)c2)c1 | i | 3 | -44% | 1 | 6 | -30%
COCC(=O)Nc1ccc(N2CCOCC2)c(S(=O)(=O)Nc2ccccc2OC)c1 | i | -12 | 0% | -6 | -2 | nt
O=C(CSc1nc2ccccc2o1)Nc1ccc(N2CCOCC2)c(Cl)c1 | ? | -4 | -10% | 9 | 12 | 81%
CC1CCCCN1S(=O)(=O)c1csc(C(N)=O)c1 (stereo not given) | i | -3 | 12% | 8 | 14 | nt
O=c1[nH]c(=O)n([C@H]2C[C@H](O)[C@@H](CO)O2)cc1C(F)(F)F | i | 24 | nt | 90*! | 65 | 2µM*!
CCOc1ccc(CNC(=S)Nc2ccccc2)cc1Cl | i | -7 | -37% | 2 | -79* | -13%
COc1ccc(OS(=O)(=O)c2ccc(N3C(=O)CCC3=O)cc2)cc1 | i | -9 | 7% | -4 | 9 | 0%
